The values below come from PubChem BioAssay AID504652 (National Center for Advancing Translational Sciences (NCATS), 2011).

The structures appear in SMILES notation. In all, about 360,000 compounds went through this assay and about 11,000 (3.1%) were called active. The full list was thinned out, with actives kept by preference. Unmarked numbers belong to inactive results. Cut-off read from the data, not from the text of the source: active = activity change below about -30%; inactive = the rest.
% is set by controls: 0 for no effect and ±100 for the full control effect.

In the test the target is D(1A) dopamine receptor (Homo sapiens) (UniProt P21728). Nature of the test: Antagonist of Human D 1 Dopamine Receptor: qHTS. To be noted: HEK293 TREx D1 cells, calcium flux, dopamine EC80; at 10 µM; stronger effect = lower value. From the text: Dopamine receptors (DARs) are involved in the etiology and/or therapy of a number of neuropsychiatric and endocrine disorders. For instance, all receptor-based antiparkinsonian drugs work via stimulating the […] DAR subtype whereas all FDA-approved antipsychotic agents are antagonists of this receptor. […] There are three different types of allosteric modulators that we are seeking, two of which will stimulate or augment receptor signaling, allosteric agonists and potentiators, while the third, allosteric antagonists, will attenuate receptor signaling. The present primary screening assay measures compound antagonism after an EC80 addition of dopamine by tracking calcium flux in a […], inducible Hek293 Trex D1 cell line. NIH Chemical Genomics Center [NCGC] NIH Molecular Libraries Probe Centers Network [MLPCN] MLPCN Grant: NS064831-01 Assay Submitter (PI): David Sibley
D(1A) dopamine receptor (Homo sapiens), sequence (P21728 whole entry, looked up): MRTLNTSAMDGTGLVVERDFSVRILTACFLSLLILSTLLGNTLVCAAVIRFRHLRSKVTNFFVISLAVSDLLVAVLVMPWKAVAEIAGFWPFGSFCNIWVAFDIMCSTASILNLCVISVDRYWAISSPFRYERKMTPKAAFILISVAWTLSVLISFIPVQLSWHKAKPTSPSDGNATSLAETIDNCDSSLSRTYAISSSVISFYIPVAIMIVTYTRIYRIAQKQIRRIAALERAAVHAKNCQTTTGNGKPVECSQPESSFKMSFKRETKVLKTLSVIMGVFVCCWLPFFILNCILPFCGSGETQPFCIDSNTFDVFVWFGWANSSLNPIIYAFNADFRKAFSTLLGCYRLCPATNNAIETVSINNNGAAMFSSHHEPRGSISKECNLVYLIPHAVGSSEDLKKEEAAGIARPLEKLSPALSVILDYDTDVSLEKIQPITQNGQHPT
Freshly passaged cells are plated in 1536 well black, clear bottom plates at a density of 4000 cells/well in 3 ul of complete media containing 1x tetracycline inducer. After an overnight incubation at 30 C in 5% CO2, cells are loaded with 2 ul of the no wash Calcium Assay Kit (ABD Bioquest) and incubated at room temperature for 30 to 90 minutes. Agonist read: A 10 cycle (1 second/cycle) baseline measurement is taken and then the FDSS online 1536 pintool delivers 23 nl of compound library (as well as dopamine controls) to the plate. The plate is measured for kinetically at 1 cycle/sec for 180 seconds. Following the 180 second read, 1 ul of an EC80 (negative modulation assay) is delivered by an onboard pipette head. Measurements are taken kinetically for an additional 180 seconds.
As to `C=CCN1C(=NC(=O)COc2ccccc2)SC2CS(=O)(=O)CC21` (stereo not given), the activity change, negative = inhibition was 5.52%.
On to `CCC(=O)N1c2ccccc2CC1C(=O)N1CCN(c2ccccc2F)CC1` (stereo not given), for which the activity change, negative = inhibition is 10.1%.
Then `CCn1cc(C(=O)OCC(=O)Nc2cc(C)cc(C)c2)c(=O)c2ccc(C)nc21`, with 7.91%; and `CC(Nc1nc(N2CCOCC2)nc2ccccc12)c1ccccc1` (stereo not given), with -48.3% (active); and `CCn1c(=O)cc(OCC(=O)Nc2cc(Cl)c(OC)cc2OC)c2ccccc21`, with 1.43%.
Then `O=S(=O)(NCC1CN(S(=O)(=O)c2ccc3c(c2)OCCO3)C1)c1c(F)cccc1F`, with 2.66%; and `CCOC(=O)c1ccc(NC(=O)C2CCN(S(=O)(=O)c3ccc4c(c3)CCCC(=O)N4)CC2)cc1`, with 2.67%; and `COc1ccc(CCNC(=O)C(=O)NCc2ccccc2C)cc1OC`, with 3.05%.
With `COc1ccc(-c2nn(CC(=O)Nc3ccccc3F)c3c2cnc2ccc(F)cc23)cc1`, the activity change, negative = inhibition is -0.202%.
Consider `Cn1nc(-c2ccccc2)c(CSc2cccc(Cl)c2)c1Cl`, for which the activity change, negative = inhibition was 2.15%.
`COc1ccc(C(CC(=O)Nc2ccc(C)cc2)NC(=O)C(F)(F)F)cc1` (stereo not given): the activity change, negative = inhibition is -43.5% (active).
Take `CN(Cc1ccccc1)C(=O)c1ccc(COc2ccccc2)cc1`: the activity change, negative = inhibition is -60.8% (active).
With `Cc1ccc(CNC(=O)CSC2=Nc3ccccc3C3=NC(C)C(=O)N23)cc1` (stereo not given), the activity change, negative = inhibition was -1.57%.
For `COC(=O)c1cc(NC(=O)c2cccnc2)ccc1N1CCOCC1`, the activity change, negative = inhibition was 1.15%.
In the case of `O=C(COc1ccccc1F)NNC(=O)c1ccc(N2CCCCC2)c([N+](=O)[O-])c1`, the activity change, negative = inhibition is -3.15%.
Consider `Cc1ccccc1NC(=O)Cn1c(=O)n(CC2CCC(C(=O)NCCc3ccccc3)CC2)c(=O)c2ccccc21` (stereo not given), for which the activity change, negative = inhibition was -13.6%.
Consider `COc1cccc2cc(-c3nc(Cl)c4c5c(sc4n3)CC(C)CC5)c(=O)oc12` (stereo not given), for which the activity change, negative = inhibition is 7.27%.
On to `CCOc1ccc(NC(=O)CCc2c(C)nn(-c3ccc(N4CCCC4)nn3)c2C)cc1`, for which the activity change, negative = inhibition is 4.71%.
For the compound `N=c1n(Cc2ccc(Cl)cc2)c2ccccc2n1CC(O)c1ccco1` (stereo not given), the activity change, negative = inhibition is -51.9% (active).
With `CCOc1ccc(S(=O)(=O)N2CCC(C(=O)OCc3ccc(OC)cc3)CC2)cc1`, the activity change, negative = inhibition was -16.6%.
Consider `COC(=O)c1ccc(/C=N/OCC(=O)Nc2cc(F)ccc2F)cc1`, for which the activity change, negative = inhibition is -33% (active).
With `CCOC(=O)C1=C(CN2CCc3ccccc32)NC(=O)NC1c1ccc(Cl)cc1` (stereo not given), the activity change, negative = inhibition is 19.3%.
As to `CCc1cc2c(cc(C(=O)OC)n2Cc2nc(-c3ccc(C)cc3)oc2C)s1`, the activity change, negative = inhibition is 10.2%.
For the compound `Cc1ccc(CCNC(=O)c2ccc(CNS(=O)(=O)c3ccc(C)cc3)cc2)cc1`, the activity change, negative = inhibition was -6.27%.
Turning to `O=C(Cc1cccs1)Nc1nnc(SCc2ccc(F)cc2)s1`, the activity change, negative = inhibition is -79.5% (active).
In the case of `CCOc1ccc(NC(=O)N(CCC(C)C)C(C)c2ccco2)cc1` (stereo not given), the activity change, negative = inhibition is -66.3% (active).
For `Cn1c(CC(=O)Nc2ccccc2)nnc1SCC(=O)c1ccccc1`, the activity change, negative = inhibition is -16.4%.
Then `Cc1c(C)n(Cc2ccc(Cl)cc2)c2ccc(C(=O)NCCCN3CCOCC3)cc12`, with -28%; and `Cc1ccc(-n2c(C)cc(/C=C(\C#N)C(=O)NCC3CCCO3)c2C)cc1` (stereo not given), with -101% (active); and `Cc1cccc(NC(=O)Cn2c(=O)n(Cc3ccccc3)c(=O)c3c(C)c(C)sc32)c1`, with -0.708%.
The value for `COC(=O)c1sccc1NS(=O)(=O)c1ccc(F)cc1F` was -12%; that for `COc1cc(Br)cc2cc(S(=O)(=O)c3ccccc3)c(=O)oc12` was -1.47%.
Then `CN1CCN(CCC(=O)N/N=C/C=C2\N(C)c3ccccc3C2(C)C)CC1`, with -8.35%; and `O=S(=O)(c1ccc(Cl)cc1)c1nnn2c1nc(NC1CCCC1)c1sccc12`, with -19.7%.
Take `Cc1cccc(CC(=O)Nc2cccc(-c3cn4cccnc4n3)c2)c1`: the activity change, negative = inhibition was -7.29%.
Then `CCOC(=O)c1nnn2c1nc(N1CCN(c3ccccc3)CC1)c1ccccc12`, with -35.4% (active).
Turning to `Cc1ccccc1-c1nc(SCC(=O)N(C)c2ccccc2)c2c(=O)n(C)c(=O)n(C)c2n1`, the activity change, negative = inhibition was 8.47%.
Take `Cc1ccc(C)c(N2CCN(S(=O)(=O)c3ccc4c(c3)C(C(C)C)C(=O)N4)CC2)c1` (stereo not given): the activity change, negative = inhibition is -23.5%.
Turning to `CCC(=O)N1c2ccccc2CC1C(=O)N1CCN(c2ccccc2)CC1` (stereo not given), the activity change, negative = inhibition was -1.25%.
Regarding `Clc1cccc(-n2ncc3c(NCCc4ccccc4)ncnc32)c1`, the activity change, negative = inhibition is -27.8%.
For `Cc1oc2ncnc(N3CCCCC3)c2c1C(=O)N1CCN(c2cccc(Cl)c2)CC1`, the activity change, negative = inhibition is -0.886%.
As to `N#Cc1c(NC(=O)C2CCCO2)sc2c1CCCCC2` (stereo not given), the activity change, negative = inhibition was -19.1%.
`Cc1ccc(Nc2nnc(-c3ccc(C)c(S(=O)(=O)N4CCCCC4)c3)c3ccccc23)cc1`: the activity change, negative = inhibition was -4.3%.
On to `COc1cc(CCC(=O)Nc2ccncc2Cl)cc(OC)c1OC`, for which the activity change, negative = inhibition is 1.11%.
Turning to `O=C(CCn1ccc2cc(S(=O)(=O)N3CCCC3)ccc21)NCc1cccc(Cl)c1`, the activity change, negative = inhibition was 11.5%.
